USP28 block = inhibitors of human USP28 deubiquitinase | Q96RU2 | purified USP28, Ub-rhodamine cleavage fluorescence, 30 min | 47,000 tested, 3% active | inhibition, % at 25 µM
USP30 inh = blocks human USP30 ubiquitin-rhodamine cleavage | AID 1645860 | inhibition, % at 25 µM | 47,000 tested, 5.3% active | purified USP30, Ub-rhodamine cleavage fluorescence | Q70CQ3
Target sequence (Q70CQ3 whole entry, looked up): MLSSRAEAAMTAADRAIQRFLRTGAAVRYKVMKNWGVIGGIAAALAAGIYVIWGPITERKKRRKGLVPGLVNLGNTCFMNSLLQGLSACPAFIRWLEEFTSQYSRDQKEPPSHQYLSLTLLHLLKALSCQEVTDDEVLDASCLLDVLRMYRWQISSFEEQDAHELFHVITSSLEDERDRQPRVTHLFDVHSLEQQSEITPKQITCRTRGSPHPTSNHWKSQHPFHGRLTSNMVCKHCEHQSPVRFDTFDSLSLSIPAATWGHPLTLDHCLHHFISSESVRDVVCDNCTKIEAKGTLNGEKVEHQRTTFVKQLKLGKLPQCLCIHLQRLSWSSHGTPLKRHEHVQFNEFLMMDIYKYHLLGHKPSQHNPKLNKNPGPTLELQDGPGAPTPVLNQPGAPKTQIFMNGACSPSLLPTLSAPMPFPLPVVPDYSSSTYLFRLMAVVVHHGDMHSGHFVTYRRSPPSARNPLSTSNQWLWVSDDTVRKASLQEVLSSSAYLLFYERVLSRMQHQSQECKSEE
A number is an active result; – = inactive. Most compounds without a hit are left out; they make up all but 7% or so of the library. Rule as the data show it: active = inhibition above about 30%; inactive = the rest.

SMILES	USP28 block	USP30 inh
Cc1cccc(NC(=O)Cn2c(=O)nc(N(C)c3ccccc3)c3ccccc32)c1	41	–
Cc1ccc(C(C)C(=O)N2CCc3nc4ccccc4c(=O)n3CC2)cc1 (stereo not given)	–	30
O=C(NCCCN1CCCC1=O)c1cccc2c1C(=O)N(C1CCCCC1)C2	–	–
Cc1ccc(C(C)C)c(OCc2nc3ccccc3n2CC(C)C)c1	–	–
Cn1c(CC(=O)Nc2ccc(F)cc2)nnc1SCC(=O)N1CCOCC1	–	–
CCOc1ccc(-n2nnnc2-c2ccccn2)cc1	–	31
O=C(Cn1cnc(-c2noc(-c3ccncc3)n2)c1)N1CCN(c2ccc(F)cc2)CC1	–	–
CCn1c(=O)c2sccc2n2c(CCC(=O)NC3CCCCCC3)nnc12	–	–
COC(=O)c1ccc(C(=O)Nc2ccc(Cl)cc2)nc1	–	–
COc1cccc(CNC(=O)C(C)n2nc(C)c3ccccc32)c1OC (stereo not given)	–	–
COc1ccc(CC(=O)Nc2cccn3c(C)nnc23)c(Cl)c1	–	–
CCc1nc(-c2cccc(NC(=O)C3CC(=O)N(c4ccc(C)c(C)c4)C3)c2)no1 (stereo not given)	–	60
CCCCc1nc2sc3c(SCC(=O)OC)ncnc3c2c2c1CCC2	–	–
COc1ccc(CCC(=O)Nc2ccc3c(c2)Sc2ccccc2C(=O)N3C)cc1	31.7	39.4
Cc1nc2cccnc2n1C1CCN(C(=O)Nc2ccc3c(c2)CCC3)C1 (stereo not given)	–	–
CCc1nnc2c(NC(=O)Cc3ccc(OC)c(Cl)c3)cccn12	47	–
COc1ccc(OC)c(N(CC(=O)NC2CCCCC2)C(=O)CCC(=O)Nc2ccccn2)c1	–	30
O=C(c1ccco1)N1CCN(C(c2cccc(F)c2)c2sc3ncnn3c2O)CC1 (stereo not given)	–	–
COc1ccc(NC(=O)C2(NC(=O)c3ccc(-n4cnnn4)cc3)CCCCC2)cc1	–	–
COc1ccc(CC(=O)N2CCN(c3ccc(Nc4ccccn4)nn3)CC2)cc1	37	–
Cc1cccc(C(=O)OCC(=O)N2CCC(Cc3ccccc3)CC2)c1O	–	–
N#Cc1cccc(NC(=O)c2ccc(S(=O)(=O)N3CCOCC3)cc2)c1	–	–
O=C(c1cc(Cl)cc(Cl)c1)N1CC(c2nc(-c3cccnc3)no2)C1	–	30.0
O=C(COc1ccc(Cl)cc1)NCc1nnc(SCC(=O)N2CCN(c3ccccc3)CC2)o1	–	39
COc1ccc(/C=C2\CC(=O)c3ccccc3C2)c(OC)c1	–	–
SMILES	USP28 block	USP30 inh
CC(=O)c1cccc(NC(=O)c2ccc(-c3noc(C)n3)cc2)c1	30	–
COc1ccccc1C(=O)Nc1cc(-c2cccnc2)no1	–	–
O=C(NCc1ccc2c(c1)OCO2)c1cc(-c2cc(Cl)ccc2O)n[nH]1	–	77.3
C=C(CC[C@@H](C)[C@H]1CC[C@@H]2[C@]1(C)C[C@@H](O)[C@@]13C[C@@]14C(=O)C[C@H](O)[C@@](C)(C(=O)O)[C@@H]4C(=O)C[C@]23O)C(C)C	32.4	–
O=C(CCc1ccc(S(=O)(=O)N2CCOCC2)cc1)OCC(=O)c1ccc(-c2ccccc2)cc1	–	31.1
Cc1ccc(CNCC(=O)Nc2cc(S(=O)(=O)N3CCOCC3)ccc2N2CCCC2)cc1	–	–
O=C(CCCC(=O)N(c1cccc(C(F)(F)F)c1)C(C(=O)NC1CCCC1)c1ccc(F)cc1)Nc1ccccn1 (stereo not given)	–	–
O=C(c1cc(-c2ccncc2)n[nH]1)N1CCC(C(=O)N2CC=C(c3ccccc3)CC2)CC1	–	–
COc1ccc(C2c3c(-c4ccccc4O)n[nH]c3C(=O)N2Cc2ccncc2)cc1OC (stereo not given)	–	–
CC(C)c1nc2sc3c(NCc4ccco4)ncnc3c2c2c1CCC2	63	–
Cc1cc(C(F)(F)F)c2sc(Nc3ccccc3)nc2n1	–	–
Cc1ccccc1NC(=O)CSc1nccn(-c2ccc(F)c(F)c2)c1=O	–	–
O=C(c1cc(-c2ccccn2)n[nH]1)N1CCN(C(=O)c2ccco2)CC1	–	–
O=C(CSc1nnc(CNC(=O)c2ccccc2F)o1)Nc1ccc(OC(F)(F)F)cc1	–	32
Cc1nc(-c2cccc(NC(=O)C3CC(=O)N(c4ccc(C)c(C)c4)C3)c2)no1 (stereo not given)	–	–
N#CC1(NC(=O)CN2CCCCC2Cn2cncn2)CCCCC1 (stereo not given)	–	–
COc1ccc(Cn2c(SCC(=O)Nc3cc(C)[nH]n3)nc3nccnc3c2=O)cc1	–	49
COc1ccc(CC(=O)N2CC(=O)Nc3ccc(Br)cc3C2c2ccccc2)cc1OC (stereo not given)	–	–
CCc1nc(-c2cc(S(=O)(=O)N3CCCCC3)c(C)s2)no1	–	–
Cc1ccc2[nH]cc(-c3nnnn3-c3ccc(F)cc3)c2c1	–	–
